# HepG2 tox: kills HepG2 cells in TGF-b inhibitor counter-screen; AID 588856; Potency, µM (series often up to 46.1 µM), for the others: at the highest dose activity change, negative = cytotoxicity, hits mostly cytotoxic; HepG2 CAGA-GFP viability, ATP luminescence, 18 h; 410,000 compounds, 0.76% hits; also: potency is read from the fitted curve at half-maximal effect
#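 HepG2 CAGA-GFP cells (1000/well, DMEM with 1% FBS) received compound, then TGF-beta at 500 pg/mL final, and were incubated 18 hours at 37 degrees C. Viability was read by CellTiter-Glo luminescence. Media-only wells were set as complete cell-killing and DMSO as no toxicity.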
# TGFb SMAD3 inh: blocks TGF-b signaling; Potency, µM (highest dose often 46.1 µM), inactives show at the highest dose activity, negative = inhibition, most hits filed as inhibitors; 410,000 compounds, 1.2% hits; HepG2 CAGA-GFP TGF-b/SMAD3 reporter, GFP fluorescence, 18 h; TGF-beta stimulated, 500 pg/mL final; AID 588855; also: potency is read from the fitted curve at half-maximal effect; % is scaled to controls: 0 for no effect and ±100 for the full control effect; nearly all actives have a fitted effect of over 65% in size
#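 Inhibition of TGF-beta-driven CAGA-GFP reporter expression in HEPG2 cells is measured by cellular GFP fluorescence after 18 h stimulation with 500 pg/mL recombinant TGF-beta in 1% FBS medium at 37 degrees C.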
# DT40 TDP1 no CPT: qHTS for Inhibitors of human tyrosyl-DNA phosphodiesterase 1 (TDP1): qHTS in cells in absence of CPT; Potency, µM (top dose mostly 46.2 µM), for inactives: top-dose activity change, negative = growth inhibition, hits mostly inhibitors; 420,000 compounds, 15% hits; DT40 Tdp1-/- hTDP1 cells, no CPT, ATP luminescence, 48 h; AID 686978, 2013; also: potency is read from the fitted curve at half-maximal effect; % is scaled to controls: 0 for no effect and ±100 for the full control effect; nearly all actives have a fitted effect of over 55% in size
#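 Compound effects on proliferation are scored in DT40 Tdp1-/-;hTDP1 cells in the absence of CPT. ATP levels (CellTiter-Glo luminescence) are recorded after a ≥48 hr, 37 °C incubation.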
# TDP1 inh: TDP1 (human) enzyme inhibition; Q9NUW8; recombinant TDP1, AlphaScreen DNA substrate cleavage; Potency, µM (highest dose often 130 µM), for inactives: at the top dose activity change, negative = inhibition, actives largely listed as inhibitors; 350,000 compounds, 0.28% hits; also: potency is read from the fitted curve at half-maximal effect; % is scaled to controls: 0 for no effect and ±100 for the full control effect; nearly all actives have a fitted effect of over 40% in size
# Target sequence (Q9NUW8 whole entry, looked up): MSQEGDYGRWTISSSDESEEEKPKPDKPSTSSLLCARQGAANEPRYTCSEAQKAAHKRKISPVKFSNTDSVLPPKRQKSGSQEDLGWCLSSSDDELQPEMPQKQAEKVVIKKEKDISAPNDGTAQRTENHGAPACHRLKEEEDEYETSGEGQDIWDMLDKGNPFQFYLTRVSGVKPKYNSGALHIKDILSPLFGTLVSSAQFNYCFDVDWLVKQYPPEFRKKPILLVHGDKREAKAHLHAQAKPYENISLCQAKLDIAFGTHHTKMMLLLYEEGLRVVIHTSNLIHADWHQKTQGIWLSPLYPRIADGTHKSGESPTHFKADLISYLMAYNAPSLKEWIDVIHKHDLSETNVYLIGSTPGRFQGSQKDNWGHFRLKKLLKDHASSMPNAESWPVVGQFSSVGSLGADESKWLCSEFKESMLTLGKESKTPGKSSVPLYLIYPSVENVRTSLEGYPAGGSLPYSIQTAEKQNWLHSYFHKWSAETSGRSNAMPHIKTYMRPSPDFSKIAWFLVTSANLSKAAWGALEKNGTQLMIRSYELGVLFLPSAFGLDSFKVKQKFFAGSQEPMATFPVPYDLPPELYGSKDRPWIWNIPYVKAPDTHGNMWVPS
#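 Here, a 5' biotin and 3' phosphotyrosine-FITC DNA oligonucleotide reports Tdp1 activity: intact substrate bridges AlphaScreen beads, while cleavage leaves a 3' phosphate and drops signal. All incubations at room temperature.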
# TDP1 cell CPT: DT40-hTDP1 cell growth loss with CPT; chicken DT40 Tdp1-/-;hTDP1 cells + 20 nM CPT, ATP luminescence, 48 h; Potency, µM (highest dose often 46.2 µM), for the others: top-dose activity change, negative = growth inhibition, hits mostly inhibitors; 420,000 compounds, 12% hits; AID 686979; also: potency is read from the fitted curve at half-maximal effect; % is scaled to controls: 0 for no effect and ±100 for the full control effect; nearly all actives have a fitted effect of over 55% in size
#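 Cell growth measured by CellTiter-Glo luminescence after a minimum 48 h, 37 C compound exposure with 20 nM CPT in Tdp1-knockout DT40 cells stably expressing hTDP1, seeded 400/well; qHTS titration format.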
# IL1B secr inh: blocks inflammasome-driven IL-1 beta release. THP-1 LPS/ATP IL-1B secretion, AlphaLISA, 16 h; active compounds read low. activity change, % at 57.5 µM. 360,000 compounds, 4.7% hits. AID 743279; in the data active = activity change below about -50%; inconclusive = mostly about -30% to -49%; also: % is scaled to controls: 0 for no effect and ±100 for the full control effect
#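 THP-1 cells pretreated 1 hr with compounds (up to 57.5 uM final), then stimulated with LPS (250 ng/mL final) plus ATP (1.25 mM final); secreted IL-1B measured by AlphaLISA after 16 hr, decreased signal indicating inhibition.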
# An asterisk follows results filed as active; ? = inconclusive; · = no result given; [ ] = dose if it differs, or a comment. This is a sample that favours compounds with a hit; in the whole collection about 19% have one here. Unless noted, calls follow the shape of the dose curve; as a rule, active = well fitted curve in the direction sought with a large enough effect; inconclusive = small, poorly fitted or top-dose-only effect, or another doubt; inactive = no such curve, though single readings can be large; an effect the other way counts as inactive or inconclusive.
SMILES,HepG2 tox,TGFb SMAD3 inh,DT40 TDP1 no CPT,TDP1 inh,TDP1 cell CPT,IL1B secr inh
CC1CCc2nn(CC(=O)Nc3ccccc3Cl)cc2C1 (stereo unspecified),-21%,-3%,-27%,-5%,-26%,·
COc1cc(Cl)c(C)cc1NC(=O)Cc1cccs1,0%,3%,-4%,·,12%,-1
S=C(Nc1ccc(Nc2ccccc2)cc1)Nc1ccccn1,-3%,?,6.5µM*,0%,6.5µM*,?
CC1(C)Cc2c(C#N)c(N3CCOCC3)nc(Cc3ccccc3)c2CO1,-1%,9%,21µM*,-6%,?,-15
O=C(c1ccc2ccccc2c1)N1CCN(S(=O)(=O)/C=C/c2ccccc2)CC1,4%,1%,26µM*,3%,16µM*,-26
Cc1ccccc1CN1CCCC(C(=O)Nc2ccc(-c3ccn[nH]3)cc2)C1 (stereo unspecified),-18%,-20%,?,1%,16µM*,?
CCC(C(=O)Nc1cccc(C#N)c1)n1c(=O)c(-c2ccccc2NC(C)=O)nc2ccccc21 (stereo unspecified),-9%,?,13µM*,9%,23µM*,·
CC(C)c1cccc2cc3c(nc12)-c1cccc(=O)n1C3,·,·,·,-2%,·,·
CCN(CC)S(=O)(=O)c1cc(NC(=O)CN2CCN(c3ccccn3)CC2)ccc1C,4%,-6%,23µM*,6%,13µM*,21
CCOC(=O)c1sc2ccccc2c1S(=O)(=O)N1CCN(c2cccc(C)c2)C(C)C1 (stereo unspecified),-7%,-12%,?,6%,?,·
CCn1c(SCC(=O)Nc2nc3ccccc3s2)nc2c(c1=O)SC(C)C2 (stereo unspecified),20%,?,23µM*,10%,0.73µM*,?
COc1cc(CN2CCN(C(=O)c3cccc4ccccc34)CC2)cc(OC)c1O,10%,6%,1%,·,-6%,0
CCOC(=O)N1CCC(NC(=O)c2ccc3c(c2)N=C(C)c2ccccc2S3)CC1,-10%,-14%,?,4%,?,22
CC1CCC(C(C)C)C(OC(=O)CSc2nccc(=O)[nH]2)C1 (stereo unspecified),-35%,6%,-27%,-3%,?,-6
Cc1cnc(-n2ncc(C(=O)NCC(C)(C)N3CCOCC3)c2C(C)C)nc1-c1ccc(F)cc1,·,·,-5%,·,5%,·
CCCCCCCC/C=C\CCCCCCCC(=O)OCC(CO)OC(=O)CCCCCCC/C=C\CCCCCCCC (stereo unspecified),·,·,-7%[4.12 µM],9%,-29%[4.12 µM],·
O=C(NCC1Cc2cccc(-c3cnccn3)c2O1)c1ccc(F)c(Cl)c1 (stereo unspecified),·,·,-12%,·,0%,·
Cc1nc2ncccn2c1-c1csc(Nc2cccc(C(=O)O)c2)n1,16%,-3%,-7%,·,-2%,19
Brc1ccc2ncnc(NCc3ccco3)c2c1,-22%,0%,18µM*,2%,21µM*,-9
CCn1c(SCC(=O)c2c[nH]c3ccccc23)nc2cc(S(=O)(=O)N3CCOCC3)ccc21,-2%,-35%,21µM*,7%,15µM*,-6
CCOc1ccc(CNC(=O)Cn2ncc3c(=O)oc4ccc(C)cc4c32)cc1,-5%,-1%,-23%,6%,-2%,·
CCOC(=O)c1[nH]c2ccccc2c1NC(=O)c1cc(OC)cc(OC)c1,-11%,-21%,23µM*,-6%,23µM*,·
CCN(CC)CCNc1ccc(CO)c2oc3ccccc3c(=O)c12,-55%,?,8.2µM*,·,8.2µM*,-55*
Cc1cccc(NC(=O)CSc2ncc3c(n2)-c2ccccc2N(Cc2ccc(F)cc2)S3(=O)=O)c1C,-1%,24%,-25%,5%,?,·
CCOC(=O)Cn1c(=NC(=O)C(C)C)sc2c(C)cc(C)cc21,3%,1%,15µM*,6%,?,31
SMILES,HepG2 tox,TGFb SMAD3 inh,DT40 TDP1 no CPT,TDP1 inh,TDP1 cell CPT,IL1B secr inh
CCN(CC)S(=O)(=O)c1cccc(NC(=O)CNc2cccc(S(=O)(=O)N3CCCC3)c2)c1,-11%,-21%,1.2µM*,0%,1µM*,-9
CN(C)N=Nc1nc2c([nH]1)c(=O)n(C)c(=O)n2C,-62%,0%,-25%,3%,-4%,-5
CC1(C(=O)Nc2cccc(C(F)(F)F)c2)Cc2c(-c3cccc(C(N)=O)c3)ccnc2O1 (stereo unspecified),-22%,2%,6.5µM*,·,-100%,24
COc1ccccc1Oc1ccc(-c2cnc3ccccc3n2)cc1[N+](=O)[O-],3%,-17%,7.3µM*,0%,23µM*,-5
CC1CCCC(NC(=O)C2CCN(S(=O)(=O)N3CCCCC3)CC2)C1C (stereo unspecified),7%,1%,-29%,5%,?,2
CC(O)(c1cccc(F)c1)c1nc(-c2csc3ccccc23)cs1 (stereo unspecified),-66%,13µM*,?,·,?,34
CCCOc1c(Cl)cc(C(=O)N(Cc2cccc(OC)c2)C2CCS(=O)(=O)C2)cc1Cl (stereo unspecified),-1%,?,?,5%,?,·
O=C(/C=C/C=C/c1ccccc1)c1ccco1,-38%,-7%,18µM*,5%,?,?
Cc1ccccc1C(=O)Nc1nnc(-c2ccc(F)cc2)o1,-20%,?,5.8µM*,8%,6.5µM*,69
Cc1cccc(COCC(Cc2ccccc2)N2CCN(C(=O)c3ccc(C(F)(F)F)cc3)CCC2=O)c1 (stereo unspecified),-32%,?,21µM*,3%,23µM*,-76*
C[C@@H](O)CCC[C@H](O)/C=C/[C@@H]1[C@@H](C/C=C\CCCC(=O)O)[C@@H](O)C[C@H]1O,·,·,·,5%,·,·
Cc1ccc(C)c(Cn2c(=O)n(-c3ccc(F)cc3)c(=O)c3sc4ccccc4c32)c1,-23%,-11%,-12%,4%,?,·
O=C(Cc1cccs1)N(Cc1cccs1)C1(C(=O)NC2CCCC2)CCCCC1,-17%,0%,6.5µM*,6%,8.2µM*,-24
O=C(/C=C/c1ccc2c(c1)OCO2)c1ccco1,-28%,-6%,-27%,-3%,-19%,-96*
Cc1ccc(/C=C2/C(=O)c3ccc(C(=O)O)cc3C2=O)o1,-16%,2%,6%,3.5µM*,11%,24
CC(/C=N/NC(=O)c1nn(C)c(C)c1Br)=C\c1ccccc1,-3%,-6%,-18%,-3%,-6%,0
COc1ccc(C(=O)c2ccccc2)cc1Br,-2%,0%,0%,-4%,-17%,-53*
Cc1cc(N2CCN(C(=O)c3ccco3)CC2)n2nc(C)c(-c3ccccc3)c2n1,-32%,-3%,23µM*,10%,23µM*,?
CCOC(=O)Cc1c(C)nc2cc(-c3ccc(C(C)(C)C)cc3)nn2c1C,0%,2%,15µM*,·,?,·

# Assay outcomes (PubChem BioAssay)
